AMA1-RON2 inh: inhibitors of Plasmodium falciparum AMA1-RON2 interaction; AlphaScreen AMA1-biotinylated RON2 peptide binding; Potency, µM (highest dose often 58.2 µM), for the others: top-dose activity change, negative = inhibition, actives largely listed as inhibitors; 360,000 tested, 0.2% active; AID 720542;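 also: potency is read from the fitted curve at half-maximal effect; 0% = vehicle wells and -100% = peptide control; nearly all actives have a fitted effect of over 45% in size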
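AMA1 (3D7) with his tag at 25 nM final met compounds first, then biotinylated RON2 peptide at 25 nM; detection used donor plus acceptor beads, 10 µg/mL apiece, read by AlphaScreen after 30 min at room temperature.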
CHX counter: affects cycloheximide protein synthesis inhibition readout, counter-screen; cell reporter, cycloheximide protein synthesis inhibition counterscreen; max response, %; 300,000 tested, 12% active; AID 2314; in the data active = max response mostly above about 13%, no sharp cut-off; inactive = mostly below about 14%; also: read at 38.3 µM for the half of the compounds with a filed dose; 0% is about no effect
Pf growth 96h: P. falciparum growth inhibition at 96 hours | P. falciparum luciferase reporter growth, 96 h | Potency, µM (series often up to 28.7 µM), inactives show at the highest dose activity change, negative = inhibition, usual class: inhibitors | AID 504834 | 320,000 tested, 6.9% active; also: potency is read from the fitted curve at half-maximal effect; % is scaled to controls: 0 for no effect and ±100 for the full control effect
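P. falciparum expressing integrated firefly luciferase grown in erythrocytes (2% hematocrit, 0.05% parasitemia final) with compounds for 96 hours at 37 C, 5% CO2. Growth inhibition read as loss of luminescence after adding luciferase detection reagent.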
Pf growth 48h: inhibits P. falciparum growth in the first generation, 48 h | P. falciparum luciferase growth in erythrocytes, 48 h | Potency, µM (series often up to 28.7 µM), for inactives: top-dose activity change, negative = inhibition, usual class: inhibitors | 310,000 tested, 5.9% active; also: potency is read from the fitted curve at half-maximal effect; % is scaled to controls: 0 for no effect and ±100 for the full control effect
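A one-generation exposure of luciferase-tagged malaria parasites in RPMI 1640/Albumax erythrocyte culture, 37 C and 5% CO2. Inhibition is inferred from decreased luminescence after adding detection reagent.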
HCV inh: HCV inhibition. Potency, µM (top dose mostly 41.8 µM), for the others: at the highest dose activity change, negative = inhibition, hits mostly inhibitors. Huh7.5.1 HCVcc-Cre infection, luciferase reporter, 44 h. 340,000 tested, 3.4% active. AID 651820; also: potency is read from the fitted curve at half-maximal effect; % is scaled to controls: 0 for no effect and ±100 for the full control effect
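1,000 cells/well; 4 h culture; + compound; + HCVcc-Cre (~0.5 moi); 44 h; luciferase substrate, RT 15 min; read 15 sec.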
Shiga inhibitor: Shiga toxin inhibition; Vero cells, Shiga toxin protein synthesis inhibition reporter; inhibition, % at 38.7 µM; 290,000 tested, 9.2% active; AID 2315; in the data active = inhibition mostly above about 28%, no sharp cut-off; inactive = mostly below about 43%; also: 0% is about no effect
An asterisk follows results filed as active; i = inactive; ? = inconclusive; · = not tested or not shown; [ ] = another dose, or the depositor's remark. Only some compounds are listed: those with a hit (about 21% of all), similar ones and a draw of the others. Unless noted, calls follow the shape of the dose curve; as a rule, active = well fitted curve in the direction sought with a large enough effect; inconclusive = small, poorly fitted or top-dose-only effect, or another doubt; inactive = no such curve, though single readings can be large; an effect the other way counts as inactive or inconclusive.

SMILES	AMA1-RON2 inh	CHX counter	Pf growth 96h	Pf growth 48h	HCV inh	Shiga inhibitor
CS(=O)(=O)N(CC(=O)N1CCCC1)Cc1ccc(Cl)c(Cl)c1	0%	1	?	0%	8%	-7
COc1ccc(NC(=O)C(=O)c2cn(CC(=O)N3CCOCC3)c3ccccc23)cc1OC	-6%	-5	?	-14%	?	-3
CC(CCc1ccccc1)NC(=O)CSc1nnnn1C (centres undefined)	-7%	14	4.7µM*	4%	21%	29
C[C@@H](C(=O)O)[C@@H]1C[C@@]1(C)[C@@H](NC(=O)OCc1ccccc1)c1ccccc1	-2%	-2	-15%	32%	-7%[8.37 µM]	-7
O=C(CC1CCCC1)N1CCN(S(=O)(=O)c2cccc(F)c2)CC1	27%	·	·	·	9%	·
Cc1cc(F)ccc1S(=O)(=O)NCC1CC2CCC1C2 (centres undefined)	6%	-6	-17%	?	-15%	-2
CN1CCN(c2ccc(NC(=O)C(C)(c3ccccc3)c3ccccc3)cc2)CC1	7%	-1	?	13µM*	?	7
COc1cccc(C2=NOC(C(=O)NC(C)C)C2)c1 (centres undefined)	5%	-3	·	?	·	25
COc1ccc(Nc2nc(N)nc(CN3CCOCC3)n2)cc1	41%	5	8%	5%	13%	15
O=C(NNc1ncnc2ccccc12)c1cccc(Cl)c1	81%	31*	60%	65%	-2%	52*
COCCN(C(=O)Nc1ccc(OC)cc1)c1nc2ccccc2s1	-1%	18*	37%	8%	?	42*
COc1cccc(NC(=O)c2cnc(NS(=O)(=O)c3ccccc3)nc2)c1	-10%	·	·	·	·	·
Cc1nn(Cc2ccc(C(=O)Nc3ccccc3C(F)(F)F)o2)c(C)c1Br	-7%	-1	40%	?	?	17
Nc1nc(-c2ccc3c(c2)NC(=O)CO3)cs1	-8%	17	·	19%	?	19
C=C[C@@H]1c2cc(C)ccc2N(S(=O)(=O)c2ccc(C)cc2)[C@H](c2ccccc2C(F)(F)F)C1(C#N)C#N	0%	·	123%	?	7%	·
Nc1c(C(=O)c2ccccc2)sc(Nc2ccccc2)c1S(=O)(=O)c1ccccc1	-26%	-2	?	?	14µM*	10
O=C(NC(=S)Nc1ccc2[nH]c(=O)[nH]c2c1)c1ccccc1[N+](=O)[O-]	60%	46*	?	26%	·	48*
CCC(C)(C)c1ccc(OC(=O)c2cccnc2Cl)cc1	23%	38*	27%	?	6%	124*
CC(=C/c1ccccc1)/C=N/n1c(-c2ccncc2)n[nH]c1=S	-12%	-2	?	-15%	13%	-12
CN(Cc1ccccc1)C(=O)c1ccc2sc([C@H]3C[C@H](O)[C@@H](CO)O3)nc2c1	6%	·	·	·	·	·
COc1ccccc1OCC(=O)NNc1c2ccccc2nc2ccccc12	-17%	5	2%	4.1µM*	0.56µM*	14
COC(=O)CCN1CCc2cc(N=Nc3ccc([N+](=O)[O-])cc3)ccc21	?	39*	145%	217%	?	88
O=C(Nc1cccc(NC(=O)c2cccs2)c1)c1ccco1	-3%	2	11%	1%	?	3
Clc1ccc(/C=N/Nc2ncnc3ccccc23)cc1Cl	4%	26*	?	-19%	0%	90*
COc1ccccc1NC(=O)c1cccc(NC(=O)c2ccco2)c1	9%	-1	?	-20%	-11%	-1
SMILES	AMA1-RON2 inh	CHX counter	Pf growth 96h	Pf growth 48h	HCV inh	Shiga inhibitor
O=S(=O)(Nc1cccc(-c2nnco2)c1)c1ccc(Cl)cc1	-1%	-1	0%	?	12%	10
CC(=O)c1cccc(OCC(O)CN2CC=C(c3ccccc3)CC2)c1 (centres undefined)	-23%	-1	1.9µM*	?	?	-12
C=CC1CN2CCC1CC2C(OC(C)=O)c1ccnc2ccc(OC)cc12 (centres undefined)	6%	-2	0.29µM*	0.37µM*	-4%	-16
CCC(C(=O)OC)n1cnc2scc(-c3ccc(C)c(C)c3)c2c1=O (centres undefined)	-24%	3	0%	13µM*	?	·
FC(F)(F)c1cc(Cl)c2nc(-c3ccccc3)c(Cc3cccc(Cl)c3)n2c1	4%	·	·	·	·	·
COc1cc(NC(=O)c2cccs2)ccc1NC(=O)c1ccco1	8%	40*	12%	44%	?	127*
COc1ccc(C2=CSC(/N=C/c3ccc(F)cc3)=NN2)cc1	-23%	30*	?	0%	-19%	-4
C=CCn1c(=O)c2c(nc3n2CCCN3CCc2ccc(OC)c(OC)c2)n(C)c1=O	-4%	-3	-9%	-14%	?	3
CCn1ccnc1[C@@H]1C[C@H]2CN(c3ccccc3OC)C(=O)[C@]23CCCN13	1%	-3	-10%	12%	-1%	-13
O=C(Nc1cccc(C(F)(F)F)c1)c1cccnc1N1CCN(c2ccccc2)CC1	30µM*	8	·	0%	?	-8
COc1ccc(/C=N/NC(=O)c2cccc([N+](=O)[O-])c2)cc1O	46%	25*	4%	-14%	-14%	102*
O=C(Nc1ccc2c(c1)OCO2)C1CCN(C(=O)c2ccc([N+](=O)[O-])cc2)CC1	0%	8	-13%	-15%	1%	8
Cc1ccc(N(Cc2ccccc2)C(=O)c2cc(S(=O)(=O)N3CCOCC3)ccc2F)cc1	2%	·	?	12µM*	-1%	·
Cc1ccc(Oc2ncc(CN3CCOCC3)s2)cc1	-11%	24*	163%	86%	16%	61*
O=C(Cc1cccc(C(F)(F)F)c1)Nc1ccc(S(=O)(=O)N2CCCC2)cc1	1%	·	?	?	?	·
O=C(Nc1cccc(Cl)c1)c1ccccc1NC(=O)C1CCCCC1C(=O)O (centres undefined)	14%	21*	9%	37%	-14%	27
COC(=O)c1ccc(C(c2c(C)n(C)n(-c3ccccc3)c2=O)c2c(C)n(C)n(-c3ccccc3)c2=O)cc1	-1%	-1	6.6µM*	?	9%	·
CCOc1ccc(S(=O)(=O)N(C)c2ccc(OCC(=O)NCc3ccc(C(=O)OC)cc3)cc2)cc1	-9%	2	-31%	-18%	-29%	-8
CCOC(=O)C1CCCN(C(=O)c2ccc(-c3ccccc3)cc2)CC1 (centres undefined)	-6%	·	·	·	·	·
Cc1ccccc1NC1=C/C(=N\S(=O)(=O)c2cccs2)c2ccccc2C1=O	8.9µM*	7	·	0.093µM*	3.5µM*	-26
O=C(Nc1ccc(Cl)cc1)O/N=C(\c1ccccc1)c1ccccn1	10%	21*	39%	15%	-7%	25
Cc1cc(O)c2c(c1)OC(C)(C)C1=C2CC(C)CC1 (centres undefined)	-11%	-1	9%	6.6µM*	13µM*	·
